TDP1 cell CPT = growth inhibition of DT40 Tdp1-/-;hTDP1 cells with camptothecin (screen for TDP1 inhibitors); chicken DT40 Tdp1-/-;hTDP1 cells + 20 nM CPT, ATP luminescence, 48 h; Potency, µM (doses to about 46.2 µM), without a hit: at the highest dose activity change, negative = growth inhibition, actives largely listed as inhibitors; 12% of 420,000 active; note: potency is the fitted concentration of half-maximal effect; nearly all actives have a fitted effect of over 55% in size
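Chicken DT40 Tdp1-/- cells complemented with human TDP1, 400 cells/well, exposed to compounds plus 20 nM camptothecin for at least 48 h at 37 C; viability read as ATP content by CellTiter-Glo luminescence.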
IL-1B inflam inh = inhibitors of inflammasome signaling (IL-1 beta secretion) | THP-1 LPS/ATP IL-1B secretion, AlphaLISA, 16 h; active compounds read low | activity change, % at 57.5 µM | 4.7% of 360,000 active; in the data active = activity change below about -50%; inconclusive = mostly about -30% to -49%
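THP-1 cells pretreated 1 hr with compounds (up to 57.5 uM final), then stimulated with LPS (250 ng/mL final) plus ATP (1.25 mM final); secreted IL-1B measured by AlphaLISA after 16 hr, decreased signal indicating inhibition.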
TDP1 cell noCPT = qHTS for Inhibitors of human tyrosyl-DNA phosphodiesterase 1 (TDP1): qHTS in cells in absence of CPT | 15% of 420,000 active | DT40 Tdp1-/- hTDP1 cells, no CPT, ATP luminescence, 48 h | AID 686978, 2013 | Potency, µM (doses to about 46.2 µM), for inactives: at the highest dose activity change, negative = growth inhibition, hits mostly inhibitors; note: potency is the fitted concentration of half-maximal effect; nearly all actives have a fitted effect of over 55% in size
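Stably hTDP1-transfected Tdp1-null chicken DT40 cells were treated with library compounds minus camptothecin and grown for at least 48 hr at 37 °C, after which cellular ATP was quantified by luminescence.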
VP16 counter = inhibits Gal4-VP16 luciferase reporter, ROR gamma counter-screen; Drosophila S2 Gal4-VP16 UAS-luciferase, luminescence, 20 h; Potency, µM (top dose mostly 53.6 µM), for inactives: at the top dose activity, negative = inhibition, actives largely listed as inhibitors; 3.5% of 310,000 active;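 note: Gal4-VP16 expression switched on by copper sulfate through the metallothionein promoter; potency is the fitted concentration of half-maximal effect; nearly all actives have a fitted effect of over 50% in size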
ELG1 DNA repair = blocks ELG1-dependent DNA repair in HEK293T cells; HEK293T ELG1-luciferase reporter, luminescence, 16 h; DNA damage induced by 5-fluorouridine; Potency, µM (highest dose often 46.1 µM), inactives show at the top dose activity change, negative = inhibition, actives largely listed as inhibitors; 2.3% of 330,000 active; note: potency is the fitted concentration of half-maximal effect; nearly all actives have a fitted effect of over 55% in size
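In this reporter screen, reduction of luminescence relative to DMSO vehicle indicated activity. Compounds and 5-fluorouridine were added together to 2,000 cells per well, incubated for 16 hr at 37 °C, then developed with ONE-Glo.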
RORg inh = inhibitors of mouse ROR gamma transcriptional activity; P51450; Drosophila S2 Gal4-RORgamma UAS-luciferase reporter, 20 h; Potency, µM (doses to about 53.6 µM), inactives show at the highest dose activity change, negative = inhibition, actives largely listed as inhibitors; 5.4% of 310,000 active; AID 2551; note: potency is the fitted concentration of half-maximal effect; nearly all actives have a fitted effect of over 60% in size
Target sequence (P51450 whole entry, looked up, the tested form may be a part): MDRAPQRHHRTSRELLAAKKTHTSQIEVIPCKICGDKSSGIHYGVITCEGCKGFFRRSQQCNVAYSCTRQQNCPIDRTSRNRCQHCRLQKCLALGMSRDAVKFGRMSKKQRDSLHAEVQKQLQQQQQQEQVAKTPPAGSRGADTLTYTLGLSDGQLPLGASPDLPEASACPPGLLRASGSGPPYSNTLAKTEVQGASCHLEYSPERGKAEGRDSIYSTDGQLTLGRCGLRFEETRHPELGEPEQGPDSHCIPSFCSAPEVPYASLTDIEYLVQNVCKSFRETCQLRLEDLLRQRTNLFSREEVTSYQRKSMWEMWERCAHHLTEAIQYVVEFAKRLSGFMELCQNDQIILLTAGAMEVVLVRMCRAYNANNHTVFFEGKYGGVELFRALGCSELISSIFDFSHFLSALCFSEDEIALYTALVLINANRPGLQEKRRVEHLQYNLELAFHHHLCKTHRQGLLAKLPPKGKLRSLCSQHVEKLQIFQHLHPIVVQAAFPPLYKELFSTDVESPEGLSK
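Compounds are pin-transferred onto Drosophila Schneider cells expressing a copper-inducible Gal4–ROR gamma transactivation domain fusion. After 1 hr, copper sulfate is added to 700 uM final; luciferase is read 20 hr later.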
* marks the source's active call; other numbers are inactive results; ? = inconclusive; nt = not tested or not shown; [ ] = dose if it differs, or a comment. A selection: hits, their analogues and other compounds. The true share with any hit is near 21%. Unless noted, calls come from the whole dose curve; as a rule, active = well fitted curve in the direction sought with a large enough effect; inconclusive = small, poorly fitted or top-dose-only effect, or another doubt; inactive = no such curve, though single readings can be large; an effect the other way counts as inactive or inconclusive. % is set by controls: 0 for no effect and ±100 for the full control effect.

SMILES | TDP1 cell CPT | IL-1B inflam inh | TDP1 cell noCPT | VP16 counter | ELG1 DNA repair | RORg inh
COCC(C)OC(=O)c1c(N)n(-c2ccc(OC)c(OC)c2)c2nc3ccccc3nc12 (stereo not drawn) | -3.0% | -4.6 | -10.4% | -1.1% | -8.8% | 0.4%
Cc1cc(C)cc(NC(=O)C(=O)NCC(c2ccc3c(c2)OCO3)N2CCOCC2)c1 (stereo not drawn) | -19.3% | nt | -27.3% | nt | nt | nt
CCNC(=O)CCC(N)C(=O)O (stereo not drawn) | 5.0% | nt | -7.8% | 2.4% | nt | 1.2%
C/C(=N\NC(=O)c1c(C)nc2ccccn12)c1ccc(C(C)(C)C)cc1 | 18.4µM* | -0.6 | 11.6µM* | -13.6% | -11.3% | ?
CN(C(=O)/C=C/c1cnc2ccccc2c1)C1CCCCC1 | -19.2% | -57.9* | ? | -26.7% | ? | ?
COc1cc(-c2noc(-c3cc(C(C)C)[nH]n3)n2)cc(OC)c1OC | ? | nt | 20.6µM* | nt | nt | nt
O=C(CSC1=NCCS1)NCc1ccco1 | 13µM* | 26.9 | 11.6µM* | 0.2% | 11.5% | 23.3%
CCCn1c2ccccc2c2cnn(CC(=O)NCCc3ccc(OCC)cc3)c(=O)c21 | ? | nt | 23.1µM* | nt | nt | nt
O=C(c1ccc(S(=O)(=O)NCC2CCCO2)cc1)N1CCc2ccccc21 (stereo not drawn) | 20.6µM* | 7.5 | 20.6µM* | ? | ? | -4.4%
Nc1ccn([C@@H]2O[C@H](CNCc3cccc4c3sc3ccccc34)[C@@H](O)[C@H]2O)c(=O)n1 | 21.4% | -6.5 | 0.2% | nt | nt | nt
Cc1noc(C)c1-c1nc(N(C)Cc2ccco2)c2ccccc2n1 | ? | nt | ? | -6.5% | nt | -14.8%
CC(=O)O[C@H]1Cc2ccccc2N(C(N)=O)c2ccccc21 | nt | nt | nt | -7.5% | nt | 1.2%
Cc1o[nH]c(=O)c1CC[C@H](N)C(=O)O | 7.9% | nt | -7.0% | 4.1% | nt | 3.9%
CCCn1c(=O)c2sccc2n2c(CCCC(=O)Nc3cccc(CC)c3)nnc12 | 23.1µM* | nt | ? | nt | nt | nt
Cc1cccn2c(=O)c(/C=C(\C#N)C(=O)NC3CCS(=O)(=O)C3)c(N3CC(C)OC(C)C3)nc12 (stereo not drawn) | 7.3% | -6.5 | -23.3% | 28.9% | -26.8% | 9.2%
CCCN1C(C)C(C(=O)OCC)=CN(Cc2ccc(Br)cc2)S1(=O)=O (stereo not drawn) | ? | -7.2 | ? | nt | -8.4% | nt
COc1ccc(NC(=O)C2CCN(C(=O)c3sc4nc[nH]c(=O)c4c3C)CC2)cc1Cl | -8.5% | nt | -27.6% | nt | nt | nt
NS(=O)(=O)c1cccc(NC(=O)CN2CCc3ccccc32)c1 | ? | 33.4 | -1.8% | -10.9% | -6.3% | 19.3%
CCN(Cc1ccccc1)c1ccc(/C=N/NC(=O)c2cccc(S(=O)(=O)N3CCOCC3)c2)cc1 | ? | 5.1 | 13µM* | 7.94µM* | ? | 6.31µM*
COc1cccc(/C(C)=N/N=C(\C)c2cccc(OC)c2)c1 | -4.1% | ? | -1.0% | 21.3% | ? | ?
CCOC(=O)c1ccccc1NC(=O)Nc1ccc(OC)c(OC)c1 | -23.9% | -67.4* | 7.3% | nt | 0.0% | -16.2%[0.365 µM]
O=C(Nc1ccccc1Cl)c1cc(S(=O)(=O)N2CCCCC2)ccc1N1CCOCC1 | ? | -22.9 | 23.1µM* | -6.2% | -3.4% | 5.7%
N#Cc1cccc(C(c2nnnn2CCc2ccccc2)N2CCN(C3CCCCC3)CC2)c1 (stereo not drawn) | ? | ? | 17.8µM* | 4.5% | 1.9% | ?
COCCCNC(=O)c1c(N)n(/N=C/c2ccccn2)c2nc3ccccc3nc12 | 10.3µM* | ? | 10.3µM* | -5.0% | 4.61µM* | 17.1%
COc1cccc(CN2CCC2(C)C(=O)Nc2ccc(Cl)c(Cl)c2)c1F (stereo not drawn) | 20.6µM* | -2.8 | ? | nt | nt | nt
